PubChem BioAssay AID1159580 (chemical genetic matrix, 2015)
Where “and” joins values, the source holds several entries; their conditions need not be identical. Equal entries are not always repeated. Out of some 5,500 compounds screened, about 2,000 (36%) were called active. Roughly 18% stayed inconclusive and do not appear here. No stated cut-off is given here; in the data, active means normalized growth mostly below about 0.91 (no sharp cut-off); inconclusive means no clear call, values can overlap the other calls; inactive means mostly above about 0.92. The list shows a part of the results.

Experiment: chemical genetic growth profiling, strain panel (AID 1159580);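 further: tested at 20 µM; growth read once vehicle control cultures reached saturation at 30 °C; 1 = growth at the plate median or of vehicle wells; lower values mean less growth of the strain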
Settings: S. cerevisiae deletion strains, growth OD

Measured: normalized growth

CC(C)(C)NC[C@@H](O)COc1nsnc1N1CCOCC1
inactive: locus YAL021C, strain ccr4, active compounds read low 1.02 | locus YAL026C, strain drs2, active compounds read low 1.01 | locus YAL030W, strain snc1, active compounds read low 1.02 | locus YBL061C, strain skt5, active compounds read low 1.01 | locus YBR009C, strain hhf1, active compounds read low 1.01 | locus YBR021W, strain FUR4, active compounds read low 1 | locus YBR023C, strain chs3, active compounds read low 1 | locus YBR171W, strain sec66, active compounds read low 1.03 | locus YBR229C, strain ROT2, active compounds read low 0.977 | locus YBR231C, strain swc5, active compounds read low 1.02 | locus YBR279W, strain paf1, active compounds read low 1.01 | locus YCL011C, strain gbp2, active compounds read low 1.02 | locus YCL016C, strain dcc1, active compounds read low 1.01 | locus YCL029C, strain bik1, active compounds read low 0.978 | locus YCL069W, strain vba3, active compounds read low 1.01 | locus YCR088W, strain abp1, active compounds read low 1.02 | locus YDL005C, strain med2, active compounds read low 1.02 | locus YDL035C, strain GPR1, active compounds read low 1.02 | locus YDL040C, strain nat1, active compounds read low 1.01 | locus YDL074C, strain BRE1, active compounds read low 0.985 | locus YDL101C, strain DUN1, active compounds read low 0.99 | locus YDL185W, strain tfp1, active compounds read low 0.977 | locus YDL192W, strain arf1, active compounds read low 0.994 | locus YDR001C, strain nth1, active compounds read low 1.01 | locus YDR069C, strain doa4, active compounds read low 1.01 | locus YDR101C, strain arx1, active compounds read low 0.95 | locus YDR137W, strain rgp1, active compounds read low 1.02 | locus YDR150W, strain NUM1, active compounds read low 0.99 | locus YDR159W, strain sac3, active compounds read low 1 | locus YDR162C, strain NBP2, active compounds read low 1.02 | locus YDR195W, strain ref2 1.03 | locus YDR297W, strain sur2, active compounds read low 1.02 | locus YDR318W, strain mcm21, active compounds read low 1 | locus YDR334W, strain swr1, active compounds read low 1.02 | locus YDR335W, strain msn5, active compounds read low 1.02 | locus YDR388W, active compounds read low 0.99 | locus YDR392W, strain spt3, active compounds read low 0.973 | locus YDR502C, strain sam2, active compounds read low 0.994 | locus YEL003W, strain gim4, active compounds read low 1.02 | locus YEL037C, strain rad23, active compounds read low 1.01 | locus YEL061C, strain CIN8 (second series), active compounds read low 1.02 | locus YEL061C, strain CIN8, active compounds read low 0.996 | locus YER015W, strain faa2, active compounds read low 1 | locus YER016W, strain bim1, active compounds read low 0.994 | locus YER110C, active compounds read low 0.974 | locus YER111C, strain swi4, active compounds read low 1.02 | locus YER155C, strain BEM2 (second series), active compounds read low 1.01 | locus YER155C, strain BEM2, active compounds read low 0.987 | locus YER167W, strain BCK2, active compounds read low 0.986 | locus YFR010W, strain ubp6, active compounds read low 1.02 | locus YGL078C, strain dbp3, active compounds read low 1 | locus YGL086W, strain mad1, active compounds read low 0.966 | locus YGL167C, strain pmr1, active compounds read low 1.02 | locus YGL173C, strain kem1, active compounds read low 1.02 | locus YGL227W, strain vid30, active compounds read low 1.01 | locus YGL240W, strain doc1, active compounds read low 1.02 | locus YGL248W, strain PDE1, active compounds read low 1 | locus YGL253W, strain hxk2, active compounds read low 1.02 | locus YGR078C, strain PAC10, active compounds read low 1 | locus YGR135W, strain pre9, active compounds read low 1 | locus YGR252W, strain gcn5, active compounds read low 1.08 | locus YHR013C, strain ard1, active compounds read low 1.02 | locus YHR027C, strain rpn1, active compounds read low 1.01 | locus YHR030C, strain SLT2, active compounds read low 0.997 and 0.975 | locus YHR079C, strain IRE1 (second series), active compounds read low 0.983 | locus YHR079C, strain IRE1, active compounds read low 0.973 | locus YHR094C, strain hxt1, active compounds read low 0.974 | locus YHR129C, strain ARP1, active compounds read low 1 | locus YHR142W, strain chs7, active compounds read low 1.03 | locus YHR200W, strain rpn10, active compounds read low 1 | locus YIL066C, strain RNR3, active compounds read low 0.985 | locus YIL073C, strain SPO22, active compounds read low 1.01 | locus YIL125W, strain kgd1, active compounds read low 0.981 | locus YIR030C, strain dcg1, active compounds read low 1 | locus YJL092W, strain hpr5, active compounds read low 1.01 | locus YJL095W, strain BCK1 (second series), active compounds read low 1.02 | locus YJL095W, strain BCK1, active compounds read low 1.01 and 0.975 | locus YJL115W, strain asf1, active compounds read low 1.01 | locus YJL129C, strain trk1, active compounds read low 1.02 | locus YJL134W, strain LCB3, active compounds read low 0.985 | locus YJL154C, strain vps35, active compounds read low 1.02 | locus YJL164C, strain tpk1, active compounds read low 1.01 | locus YJL166W, strain qcr8, active compounds read low 1.01 | locus YJL168C, strain set2, active compounds read low 0.984 | locus YJL187C, strain SWE1 (second series), active compounds read low 0.99 | locus YJL187C, strain SWE1, active compounds read low 1.02 | locus YJR043C, strain POL32, active compounds read low 1.03 | locus YJR066W, strain TOR1, active compounds read low 0.929
